High-throughput results: PubChem BioAssay, The Scripps Research Institute Molecular Screening Center
E coli Lon inh: inhibitors of E. coli Lon protease, primary screen, biochemical, fluorescence polarization; actives 0.42% (n = 360,000); P0A9M0; purified E. coli Lon protease; inhibition, % at 7.94 µM; in the data active = inhibition above about 13%, passing the limit was not always enough;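 also: 0% = enzyme with probe and DMSO and 100% = no enzyme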
GLD-1 RNA inh: GLD-1/TGE RNA complex disruptors, primary screen, biochemical, fluorescence polarization. Female germline-specific tumor suppressor gld-1 (Caenorhabditis elegans), Q17339. purified GLD-1 + fluorescein TGE RNA. inhibition, % at 5.96 µM. actives 0.44% (n = 320,000). AID 2280, 2010;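 active = percent inhibition above a per-plate cutoff, the plate mean of test compounds plus 3 SD, cut at about 30% in these data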;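 also: 0% = DMSO wells with GLD-1 and probe and 100% = wells lacking GLD-1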
RTF Ca sens act: cardiac RTF calcium sensitivity activators, primary screen, biochemical, IANBD-TnC fluorescence, EC20 calcium | AID 493008, 2010 | actives 0.24% (n = 340,000) | activation, % at 7.2 µM | IANBD-labeled TnC RTF fluorescence at EC20 calcium; 0% EC20 calcium, 100% full calcium | Troponin I, cardiac muscle (Homo sapiens) + Troponin T, cardiac muscle (Homo sapiens) + …;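 active = activation above the mean over all tested compounds plus 3 SD, cut at about 30% in these data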;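 also: rise in fluorescence read as greater calcium sensitivity of cardiac thin filaments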
Bcl-xL primary: inhibitors of human Bcl-xL, primary screen, biochemical, fluorescence polarization, HTS; GST-Bcl-xL / FITC-Bim BH3 peptide fluorescence polarization; AID 2129, 2009; actives 0.7% (n = 320,000); Bcl-2-like protein 1 (Homo sapiens), Q07817; inhibition, % at 10.9 µM;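 active = inhibition above the mean of all tested compounds plus 3 SD, cutoff set per campaign, cut at about 30% in these data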;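 also: 0% = DMSO wells and 100% = unlabeled Bim-BH3 peptide competitor; inhibitors lower millipolarization by displacing the labeled peptide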
Target sequence (Q07817 whole entry, looked up): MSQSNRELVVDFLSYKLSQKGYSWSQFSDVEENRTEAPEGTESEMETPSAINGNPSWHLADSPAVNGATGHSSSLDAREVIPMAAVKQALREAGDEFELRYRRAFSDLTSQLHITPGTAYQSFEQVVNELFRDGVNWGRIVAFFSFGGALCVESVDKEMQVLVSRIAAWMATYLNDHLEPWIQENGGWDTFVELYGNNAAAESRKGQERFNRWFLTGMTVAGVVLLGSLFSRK
Cardiac RTF inh: cardiac RTF calcium sensitivity inhibitors, primary screen, biochemical, IANBD-TnC fluorescence, EC70 calcium; Troponin I, cardiac muscle (Homo sapiens) + Troponin T, cardiac muscle (Homo sapiens) + …; actives 0.12% (n = 340,000); AID 493244, 2011; inhibition, % at 7.15 µM; IANBD-labeled cardiac RTF, Ca2+ fluorescence;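 active = inhibition above the mean inhibition of all tested compounds plus 3 SD, cut at about 17% in these data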;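 also: assay run at fixed EC70 calcium of 1.6 mM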
eLon confirm: E. coli Lon protease inhibitor retest, confirmation, biochemical, fluorescence polarization; actives 31% (n = 1,400); AID 602230, 2012; purified E. coli Lon; shares compounds with E coli Lon inh; inhibition, % at 7.94 µM; in the data active = inhibition above about 16%;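 also: 0% = enzyme with probe and DMSO and 100% = no enzyme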
* marks the source's active call; other numbers are inactive results; i = inactive; · = no result given; + = active, no number. Shown are actives, neighbours in structure and some others; about 1.2% of the full set was active somewhere.

SMILES | E coli Lon inh | GLD-1 RNA inh | RTF Ca sens act | Bcl-xL primary | Cardiac RTF inh | eLon confirm
C1=C(c2ccc(-c3ccccc3)cc2)Nc2ncnn2C1c1ccco1 (stereo not given) | + | · | 336* | · | -425 | 70*
COCCNC(=S)N(CCN(C)C)Cc1cc2cc3c(cc2[nH]c1=O)OCO3 | 3 | 6 | -4 | -2 | 0 | ·
O=C1c2cccc3c([N+](=O)[O-])ccc(c23)C(=O)N1Cc1cccnc1 | 51* | · | 20 | · | -18 | 75*
CCc1nc2c(cnn2-c2ccc(Cl)cc2)c(=O)n1-c1ccc2c(c1)OCCO2 | -3 | 2 | 2 | 4 | -2 | ·
COc1cc2c(C#N)c(N3CCCC3)nc(N)c2c(N)n1 | -3 | -5 | -1 | 5 | -19 | ·
CCN(CC)c1ccc(/C=N/NC(=O)c2cc3ccccc3[nH]2)cc1 | 16* | 3 | -3 | 2 | 3 | 9
O=C(NN=C1CCCC1)c1sc2ccccc2c1Cl | -14 | 14 | 4 | -1 | -7 | ·
CCOc1ccc(OCCC(=O)OCC(=O)N2CCN(S(=O)(=O)c3ccc(C)cc3C)CC2)cc1 | 20* | · | 0 | · | -3 | 3
Cc1cc2nc3c(=O)n(CCc4ccccc4)c(=O)[nH]c3nc2cc1N | 166* | 189* | 516* | + | i | 89*
CC(C)(C)c1ccc(C(=O)Nc2cccc3ncccc23)cc1 | 44* | 64* | 26 | 81* | -28 | 44*
CC(C)(CN1CCc2ccccc2C1)NS(=O)(=O)c1ccc(Cl)cc1 | 17* | -1 | 18 | 4 | -19 | 13
CCC1(O)C(=O)OCc2c1cc1n(c2=O)Cc2cc3cc(O)ccc3nc2-1 (stereo not given) | + | · | 27 | · | -34 | +
O=C(COC(=O)c1ccccc1NC(=O)c1ccco1)Nc1ncc(Cl)cc1Cl | -8 | 8 | 2 | 5 | -11 | ·
CCOC(=O)Cc1csc(NC(=O)CN2C(=O)c3ccccc3S2(=O)=O)n1 | 3 | 6 | -6 | 7 | -1 | ·
O=[N+]([O-])c1cc(-c2ccc(/C=N/c3nc4ccccn4c3-c3ccco3)o2)ccc1Cl | 27* | 26 | -5 | 25 | -5 | 12
COc1cccc(OC)c1C(=O)NNC(=O)c1cccc(COc2ccc3c(c2)CCC3)c1 | 15* | 5 | 12 | 0 | -4 | -1
COC(=O)c1ccccc1NC(=S)NC(=O)c1ccccc1 | 16* | 0 | 0 | -4 | -16 | 10
CCOC(=O)c1[nH]c(C)c(C)c1C | 51* | -3 | 10 | 4 | -6 | 1
OCCCNc1ncnc2[nH]ncc12 | -26 | · | -4 | · | -4 | ·
Cc1ccc2cccnc2c1NC(=S)NC(=O)c1ccccc1 | 19* | 5 | -4 | 3 | -6 | 2
COc1ccc(S(=O)(=O)Nc2ccc(F)cc2)cc1N(C)S(=O)(=O)c1ccc(Cl)cc1 | 16* | 2 | 8 | 7 | -4 | 41*
CCOC(=O)Nc1ccc(C)cc1NC(=O)OCC | 10 | 9 | -2 | 0 | -2 | ·
Cn1c(NC2CCCCC2)cc(=O)n(C)c1=O | 27* | -2 | -7 | 5 | -14 | -8
N=c1c2c(-c3ccccc3)c(-c3ccccc3)n(Cc3ccco3)c2ncn1CCCn1ccnc1 | -11 | -3 | 4 | 3 | 4 | ·
CC(C)Oc1cccc(C(=O)NC(=S)Nc2cccc(C(F)(F)F)c2)c1 | -1 | -2 | 2 | -2 | 1 | ·
SMILES | E coli Lon inh | GLD-1 RNA inh | RTF Ca sens act | Bcl-xL primary | Cardiac RTF inh | eLon confirm
COC(=O)c1sc2ccccc2c1N | -14 | -10 | -3 | 4 | -8 | ·
COc1cccc(C(=O)Oc2ccc3ccc(=O)oc3c2)c1 | 23* | 4 | -12 | 1 | -8 | 47*
COC(=O)c1ccc(C2c3c(oc4ccccc4c3=O)C(=O)N2CCCN2CCOCC2)cc1 (stereo not given) | -7 | -4 | 9 | 1 | -8 | ·
O=C(/C=C/c1ccccc1)OCCN1C(=O)c2ccccc2C1=O | -3 | 1 | -4 | 0 | -8 | ·
CSc1nsc(/C=C/Nc2ccc(F)cc2)c1C#N | -27 | -10 | 15 | -5 | -13 | ·
COc1ccc(NC(=O)CNC(c2ccccc2)c2ccccc2)cc1Cl | 18* | -3 | -4 | 2 | 6 | -8
O=C1c2ccccc2-c2n[nH]c3cccc1c23 | 23* | · | 6 | · | -6 | 33*
N#Cc1c(N2CCCC2)nc(N)c2c(N)nc(N3CCCC3)cc12 | 51* | 16 | 7 | 14 | 4 | 0
CCOC(=O)c1ccc(-c2c(-c3ccc4c(c3)OCO4)noc2-c2ccsc2)cc1F | -7 | 0 | 6 | 3 | -4 | ·
CCOC(=O)CN1CC23C=CC(O2)C(C(=O)Nc2cc(OC)ccc2OC)C3C1=O (stereo not given) | -3 | -11 | 1 | -12 | -2 | ·
COc1ccccc1C1C2CCCCC2(O)CCN1CC(=O)Nc1ccccc1 (stereo not given) | -6 | -3 | 3 | 2 | -3 | ·
COc1ccc(-c2nnc(SCC(=O)N3CCOCC3)o2)cc1OC | 14* | 7 | 7 | -6 | 2 | 2
COc1cc(N2N=C(c3ccccc3)CC2c2ccccc2)c(C=O)cc1C=O (stereo not given) | 6 | 2 | -7 | 6 | 2 | ·
Nc1ccc2nc3c(=O)n(C4CCCCC4)c(=O)[nH]c3nc2c1 | + | + | 457* | + | i | 183*
Cc1cc2oc(=O)cc(CN3CCN(C/C=C/c4ccccc4)CC3)c2cc1O | 22* | 3 | 5 | 4 | -5 | -37
CCCOc1ccc(-c2c(C(=O)N/N=C(\C)COc3ccccc3)nnn2-c2nonc2N)cc1 | 0 | 7 | 1 | -1 | -9 | ·
O=C(Cn1nc(-c2ccc(Cl)cc2)c2ccccc2c1=O)Nc1cccnc1 | 18* | -2 | 3 | 3 | -2 | 2
O=C(COC(=O)c1ccc(NS(=O)(=O)c2cccs2)cc1)Nc1nc2c(F)c(F)c(F)cc2s1 | 21* | · | 1 | · | -1 | -25
CCOC(=O)Cc1nn(CCc2ccccn2)c(=O)c2ccccc12 | -6 | 6 | -4 | 6 | -10 | ·
COc1ccc(OCCN2CCC(C(=O)NC(c3ccc(F)cc3)c3ccc4ccccc4n3)CC2)cc1 (stereo not given) | 24* | · | · | · | · | -16
CC(=O)Nc1ccc2c(O)cc(S(=O)(=O)O)cc2c1 | -24 | · | 1 | · | -5 | ·
Cc1ccc(S(=O)(=O)Nc2ccccc2-c2nc3ccccc3[nH]c2=O)cc1 | -4 | 4 | 3 | 3 | 3 | ·
